# Assay results: PubChem BioAssay (NCATS)
# Unmarked numbers belong to inactive results. Results filed as inconclusive are left out. Active and inactive are the calls of the source. Unless noted, the call rests on the fitted dose curve; in most records, active means well fitted curve in either direction with a large enough effect (not every such curve was filed as active); inconclusive means small, poorly fitted or top-dose-only effect, or another doubt; inactive means flat fitted curve, though single readings scatter.
# Columns and labels:
# [1] = molecular target: Lysosomal acid glucosylceramidase (Homo sapiens) (UniProt P04062); experiment: Glucocerebrosidase-p2 (AID 348; in the data active means potency below about 10 µM; further: potency means the concentration at half of the fitted maximal effect); conditions: purified GBA, blue fluorogenic substrate, 40 min
# Method in brief: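 Compounds titrated from 0.6 nM upwards against 0.2 nM enzyme in pH 5.9 citric acid/KH2PO4, taurocholate, tween-20; blue fluorogenic substrate 80 uM, 40 min room temperature, stopped and read Ex 365/Em 440 for AC50.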
# [2] = AP1 Signaling Pathway (AID 357); conditions: ME-180 AP-1-bla reporter, EGF-induced, beta-lactamase ratio, 5 h; at 7.69 µM (top of the series) unless noted;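 further: ME-180 reporter cells stimulated with EGF at its EC50 level; on the % scale 0 is the no-effect control and ±100 the full control effect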
# Method in brief: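 A ratiometric CCF4 readout (405 nm excitation; 460 and 530 nm emission) quantified AP-1-driven beta-lactamase in ME-180 cells after 5 h with compound and EC50 EGF; AC50 values were derived for activators and inhibitors.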
# [3] = molecular target: Cytochrome P450 1A2 (Homo sapiens) (UniProt P05177); experiment: p450-cyp1a2 (AID 410; calls by dose curve; further: potency means the concentration at half of the fitted maximal effect;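 on activity change, negative = inhibition: -100% = full effect of reference inhibitor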); conditions: recombinant CYP1A2, luciferin-ME demethylation, luminescence; series mostly up to 11.4 µM
# Method in brief: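 Human CYP1A2 (20nM) demethylated Luciferin-ME at its Km (100uM) in 100mM KPO4. After 10 min compound preincubation, NADPH regeneration ran the reaction 60 min at room temperature. Luciferin was read by luminescence, normalized to 57 uM furafylline.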
# [4] = NFAT Signaling Pathway (AID 444); conditions: Jurkat NFAT-bla M1, carbachol, beta-lactamase ratio, 5 h; at 7.69 µM (top of the series) unless noted;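 further: carbachol stimulus at about its EC50 of 1 µM final; on the % scale 0 is the no-effect control and ±100 the full control effect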
# Method in brief: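 Read-out: CCF4 FRET ratio (460 nm/530 nm) after 1 h RT dye loading, used for %activity and AC50 from titration series. Cells: Jurkat NFAT-β-lactamase/M1 line, treated with compound plus 1 uM carbachol for 5 h, 37 °C.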
# [5] = Stat Signaling Pathway (AID 446); conditions: ME-180 SIE beta-lactamase reporter, IL-6 stimulated, 5 h; at 7.69 µM (top of the series) unless noted;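 further: ME-180 cervical cancer cells given 40 pM IL-6 alongside compound; SIE-controlled beta-lactamase reporter measured as 460/530 nm FRET emission ratio; on the % scale 0 is the no-effect control and ±100 the full control effect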
# Method in brief: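 Screening format detects activators and inhibitors alike: ME-180 SIE-bla cells stimulated at 40 pM IL-6 for 5 hrs with compound, then dual-emission beta-lactamase read at 405 nm excitation.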
# [6] = molecular target: Glucocorticoid receptor (Homo sapiens) (UniProt P04150); experiment: GR-GFP Redistribution (AID 450;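 active means compounds whose dose series gives a full or clear partial fitted curve of increased nuclear translocation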; further: potency means the concentration at half of the fitted maximal effect); conditions: U2OS GR-GFP nuclear translocation, laser cytometry, 2 h
# [7] = molecular target: Glucocorticoid receptor (Homo sapiens) (UniProt P04150); experiment: GR-EFC Redistribution (AID 451; calls by dose curve; further: potency means the concentration at half of the fitted maximal effect); conditions: CHO-K1 GR-EFC translocation, beta-gal luminescence, 2 h
# Method in brief: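 Translocation of GR-ED fusion to nuclear EA restores b-gal, read by luminescence after 1 h room-temperature detection. Engineered CHO-K1 biosensor cells, 1,000/well, exposed 2 h at 37 C to titrations up to 46 uM final.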
# [8] = molecular target: Mitogen-activated protein kinase 10 (Mus musculus) (UniProt Q61831); experiment: JNK3 AlphaScreen Assay (AID 530); conditions: JNK3 lysate, c-Jun phosphorylation; series mostly up to 11.4 µM;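 further: kinase came from lysate of stimulated human HepG2 cells; signal reports phosphorylation of biotinylated GST-cJun 1-79 at Ser73 with 10 µM ATP; on the % scale 0 is the no-effect control and ±100 the full control effect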
# Method in brief: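 Room-temperature AlphaScreen kinase assay; pre-activated HepG2 lysate as JNK3 source, biotin-GST-cJun(1-79) substrate, 10 uM ATP, compound 15 min preincubation.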
# [9] = molecular target: 3',5'-cyclic-AMP phosphodiesterase 4B (Homo sapiens) (UniProt Q07343); experiment: qHTS Assay for Inhibitors of PDE-IV (AID 607; active means well fitted activation curve with a large enough effect in the main read-out, with a control signal flat, not every such curve was filed as active; further: % of control where 0% means no effect); conditions: HEK293 ACTOne CNG channel cells, membrane potential fluorescence; series mostly up to 22.9 µM
# Method in brief: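 The readout is membrane depolarisation from a cAMP-sensing CNG channel, detected with a potential dye at ex 535/em 590. Cells were HEK293-derived (endogenous PDE-IV) at 1000 cells/well, titrated up to 22.9 uM final.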
# [10] = molecular target: Cytochrome P450 3A4 (Homo sapiens) (UniProt P08684); experiment: qHTS Assay for Activators of Cytochrome P450 3A4 (AID 885; active means well fitted activation curve with a large enough effect; further: nearly all actives have a fitted effect of over 65% in size); conditions: recombinant CYP3A4, Luciferin-PPXE luminescence, 60 min; series mostly up to 11.4 µM
# Method in brief: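 Steps: enzyme/substrate mix dispensed; compound added, 10 min RT; NADPH regeneration solution added, 60 min RT; luciferin detection buffer stops reaction; 20 min later luminescence measured.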
# Sequence of Glucocorticoid receptor (Homo sapiens) (P04150 whole entry, looked up, the tested form may be a part): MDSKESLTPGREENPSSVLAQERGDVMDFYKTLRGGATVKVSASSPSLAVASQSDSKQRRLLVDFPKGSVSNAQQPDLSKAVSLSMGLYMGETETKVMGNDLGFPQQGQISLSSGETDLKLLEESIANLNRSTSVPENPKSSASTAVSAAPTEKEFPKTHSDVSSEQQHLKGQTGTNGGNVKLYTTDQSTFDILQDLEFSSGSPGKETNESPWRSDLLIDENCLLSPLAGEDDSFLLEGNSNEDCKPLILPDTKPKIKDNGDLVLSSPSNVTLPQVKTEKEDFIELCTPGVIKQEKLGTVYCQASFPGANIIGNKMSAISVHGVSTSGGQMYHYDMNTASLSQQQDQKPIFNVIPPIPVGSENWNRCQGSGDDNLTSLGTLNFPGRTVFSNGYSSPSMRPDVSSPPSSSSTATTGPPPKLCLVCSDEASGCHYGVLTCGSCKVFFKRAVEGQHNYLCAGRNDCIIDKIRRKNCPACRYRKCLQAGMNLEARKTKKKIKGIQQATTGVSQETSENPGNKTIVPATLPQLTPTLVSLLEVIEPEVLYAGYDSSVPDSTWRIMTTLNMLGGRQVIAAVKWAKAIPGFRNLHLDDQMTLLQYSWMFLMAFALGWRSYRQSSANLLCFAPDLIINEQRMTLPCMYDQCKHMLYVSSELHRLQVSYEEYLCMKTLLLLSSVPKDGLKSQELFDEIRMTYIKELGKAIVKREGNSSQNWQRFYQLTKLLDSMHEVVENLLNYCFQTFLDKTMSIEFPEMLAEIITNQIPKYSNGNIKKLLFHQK
# Sequence of Lysosomal acid glucosylceramidase (Homo sapiens) (P04062 whole entry, looked up): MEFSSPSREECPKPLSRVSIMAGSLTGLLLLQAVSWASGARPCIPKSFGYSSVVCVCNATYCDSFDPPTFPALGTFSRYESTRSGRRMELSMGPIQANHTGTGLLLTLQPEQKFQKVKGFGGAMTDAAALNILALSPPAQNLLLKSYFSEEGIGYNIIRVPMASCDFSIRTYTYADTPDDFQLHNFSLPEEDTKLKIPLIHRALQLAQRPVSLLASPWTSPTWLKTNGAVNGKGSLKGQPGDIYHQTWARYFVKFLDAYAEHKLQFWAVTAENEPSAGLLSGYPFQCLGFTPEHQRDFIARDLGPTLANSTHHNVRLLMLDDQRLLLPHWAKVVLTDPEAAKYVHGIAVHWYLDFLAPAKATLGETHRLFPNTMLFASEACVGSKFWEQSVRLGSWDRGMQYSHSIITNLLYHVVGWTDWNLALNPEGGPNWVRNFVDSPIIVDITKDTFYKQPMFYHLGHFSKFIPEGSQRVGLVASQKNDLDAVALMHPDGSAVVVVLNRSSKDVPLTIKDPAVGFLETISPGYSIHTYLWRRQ
# Sequence of 3',5'-cyclic-AMP phosphodiesterase 4B (Homo sapiens) (Q07343 whole entry, looked up): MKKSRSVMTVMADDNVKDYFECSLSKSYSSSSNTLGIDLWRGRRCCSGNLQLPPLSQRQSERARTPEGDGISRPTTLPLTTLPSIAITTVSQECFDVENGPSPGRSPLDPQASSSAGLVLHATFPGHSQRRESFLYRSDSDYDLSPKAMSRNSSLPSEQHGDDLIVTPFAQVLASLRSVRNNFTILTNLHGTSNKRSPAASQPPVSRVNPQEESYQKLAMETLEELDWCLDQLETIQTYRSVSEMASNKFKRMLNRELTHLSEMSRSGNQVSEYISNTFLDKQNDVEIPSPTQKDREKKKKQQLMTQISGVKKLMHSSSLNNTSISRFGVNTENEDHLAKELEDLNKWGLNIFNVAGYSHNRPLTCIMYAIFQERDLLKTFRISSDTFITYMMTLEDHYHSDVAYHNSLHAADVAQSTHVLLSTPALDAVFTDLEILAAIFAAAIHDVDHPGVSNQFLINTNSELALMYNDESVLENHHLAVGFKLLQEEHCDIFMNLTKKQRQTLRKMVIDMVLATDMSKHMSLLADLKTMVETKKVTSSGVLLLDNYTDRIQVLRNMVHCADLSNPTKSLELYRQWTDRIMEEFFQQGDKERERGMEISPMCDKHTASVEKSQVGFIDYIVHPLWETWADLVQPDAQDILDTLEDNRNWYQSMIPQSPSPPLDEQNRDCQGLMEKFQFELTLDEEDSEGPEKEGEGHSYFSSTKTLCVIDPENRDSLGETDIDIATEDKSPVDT
# Sequence of Cytochrome P450 1A2 (Homo sapiens) (P05177 whole entry, looked up): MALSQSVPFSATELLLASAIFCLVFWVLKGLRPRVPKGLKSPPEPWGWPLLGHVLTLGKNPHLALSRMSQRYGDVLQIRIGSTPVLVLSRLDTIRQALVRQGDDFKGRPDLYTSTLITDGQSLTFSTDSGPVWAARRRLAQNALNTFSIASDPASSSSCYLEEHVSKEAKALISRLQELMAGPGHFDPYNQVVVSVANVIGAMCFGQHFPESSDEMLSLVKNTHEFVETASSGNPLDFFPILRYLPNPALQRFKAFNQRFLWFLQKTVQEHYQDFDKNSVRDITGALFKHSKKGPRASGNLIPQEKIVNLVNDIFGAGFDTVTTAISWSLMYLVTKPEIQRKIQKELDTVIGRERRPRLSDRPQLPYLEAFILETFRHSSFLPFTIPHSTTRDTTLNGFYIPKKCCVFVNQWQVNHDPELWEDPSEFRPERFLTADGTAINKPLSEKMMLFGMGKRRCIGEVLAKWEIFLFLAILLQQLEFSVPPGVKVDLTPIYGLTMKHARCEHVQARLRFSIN
# Sequence of Cytochrome P450 3A4 (Homo sapiens) (P08684 whole entry, looked up): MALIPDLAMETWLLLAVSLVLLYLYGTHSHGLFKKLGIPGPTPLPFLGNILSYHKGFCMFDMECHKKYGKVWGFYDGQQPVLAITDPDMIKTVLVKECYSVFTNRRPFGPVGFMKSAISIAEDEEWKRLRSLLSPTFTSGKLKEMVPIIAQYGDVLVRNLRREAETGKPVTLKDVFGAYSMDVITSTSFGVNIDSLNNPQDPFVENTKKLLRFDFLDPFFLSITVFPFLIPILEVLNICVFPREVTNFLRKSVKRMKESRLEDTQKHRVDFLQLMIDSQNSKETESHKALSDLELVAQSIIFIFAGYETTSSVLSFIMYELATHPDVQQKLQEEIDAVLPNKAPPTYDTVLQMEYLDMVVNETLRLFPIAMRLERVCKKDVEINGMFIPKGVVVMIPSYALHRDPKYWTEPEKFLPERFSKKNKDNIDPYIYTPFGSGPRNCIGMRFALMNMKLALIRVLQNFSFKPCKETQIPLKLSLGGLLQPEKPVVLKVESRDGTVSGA
SMILES,Potency [1] [µM],"activity change, negative = inhibition [2] [%]",Potency [3],"activity change, negative = inhibition [4] [%]","activity, negative = inhibition [5] [%]",Potency [6] [µM],Potency [7] [µM],Potency [8],Potency [9],Potency [10],"activity change, negative = inhibition [3]"
COCCNc1nc(-c2ccc(C(=O)N(C)C)cc2)nc2ccccc12,> 11.4,11.7,20 µM (active),17.9,1.02,> 46,> 46,inactive,inactive,inactive,
CC(C)C[C@@H](N)C(=O)Nc1ccc2ccccc2c1,> 11.4,9.25,1.58 µM (active),8.34,-2.09,> 46,> 9.22,inactive,inactive,inactive,
O=C(O)[C@@H]1[C@@H](C(=O)NCc2ccncc2)[C@@H]2C=C[C@@H]1O2,> 11.4,4.03,5.01 µM (active),8.48,-1.14,> 46,> 9.22,inactive,inactive,inactive,
Cn1c(=O)c2[nH]c(CCCc3ccc([N+](=O)[O-])cc3)nc2n(C)c1=O,> 11.4,1.15,inactive,-1.84,6,> 46,> 9.22,inactive,inactive,inactive,
Cn1c(=O)c2[nH]c(CCS)nc2n(C)c1=O,> 11.4,3.25,inactive,-18,3.06,> 46,> 9.22,inactive,inactive,inactive,
Cc1nc2cnc(Oc3cccc(Cl)c3)nc2n(C[C@H]2CCCO2)c1=O,> 11.4,-15.8,7.94 µM (active),-3.55,-6.17,> 9.22,> 46,inactive,inactive,inactive,
O=C1C2=C(Nc3cc([N+](=O)[O-])ccc3N2)O[C@@H]1c1c[nH]c2ccc(COc3ccccc3)cc12,> 11.4,-21.7,2.51 µM (active),6.34,0.333,> 46,> 9.22,inactive,inactive,inactive,
Cc1ccc(N=Nc2ccc(N)cc2C)c(S(N)(=O)=O)c1,> 11.4,2.62,0.501 µM (active),15.6,-6.29,> 46,> 9.22,inactive,inactive,inactive,
Nc1n[nH]c2ccccc12,> 11.4,-6.63,,3.29,-1.94,> 46,> 9.22,inactive,inactive,inactive,-9.1% [at 2.29 µM]
CCOC(=O)C1=C(C)NC(=O)N[C@@H]1c1coc2cc(C)cc(C)c2c1=O,> 11.4,-13.4,2.51 µM (active),17.5,-5.6,> 46,> 9.22,inactive,inactive,inactive,
C[C@@H]1CCCN(CP(=O)(c2ccccc2)c2ccccc2)C1,> 11.4,2.85,inactive,-1.11,0.378,> 46,> 9.22,inactive,inactive,inactive,
COCCn1c(=O)c(-c2ccccc2)nc2cnc(Oc3ccccc3)nc21,> 11.4,-29.9,1.58 µM (active),-6.49,-4.14,> 9.22,> 46,inactive,inactive,inactive,
c1cncc(-c2cc(-c3cc(-c4cccnc4)n[nH]3)[nH]n2)c1,> 11.4,4.4,0.501 µM (active),14,-1.32,> 46,> 9.22,inactive,inactive,inactive,
